From PubChem BioAssay (EPA / NIEHS)
Inconclusive results are not listed. The source made the active and inactive calls. Rule for the calls, unless noted: active = hit-call score of the fitted dose curve at least 0.9, where 1 is the maximum; inactive = score below 0.9.

test: CCTE_Simmons_MITO_max_resp_rate: CCTE's HepG2 Seahorse XF Respirometric Screening Assay at Maximal Respiratory State [uncoupled], Simmons Lab (AID 2284002); details: actives raise or lower the signal
Method in brief: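 Uncoupled (FCCP) respiration of HepG2 cells served as the endpoint, with measurements at 6-minute intervals across a 72-minute run and compounds dosed at 7 concentrations up to 100 uM final.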

Row | Compound | outcome | AC50
1 | CC(C)N(Cc1ccccc1)C(=O)C(C)(C)C | inactive | 
2 | C[C@]12C=CC3=C4CCC(=O)C=C4CC[C@H]3[C@@H]1CC[C@@H]2O | inactive | 
3 | CC(C)(C)C(O)(CCc1ccc(Cl)cc1)Cn1cncn1 (stereo not drawn) |  | 33.4 µM (active)
4 | Cc1cc(N=Nc2ccccc2C)ccc1N |  | 36.4 µM (active)
5 | COc1cc(C=O)cc2c1[C@H](COC(N)=O)[C@]1(OC(C)=O)ON2C[C@H]2[C@@H]1N2C(C)=O | inactive | 
6 | CCOC(=O)[C@]1(c2ccccc2)Oc2ccccc2[C@@H]1N |  | 31.3 µM (active)
7 | Nc1ccc(N=Nc2ccccc2)cc1 | inactive | 
8 | CCC[CH2][Sn]([Cl])([CH2]CCC)[CH2]CCC |  | 3.2 µM (active)
9 | CCCCCCCCn1sccc1=O |  | 52 µM (active)
10 | CCC(C)c1ccc(O)cc1 (stereo not drawn) | inactive | 
11 | [Cl-].[Cl-].[Hg+2] |  | 50 µM (active)
12 | CC(C)COC(=O)c1ccccc1C(=O)OCC(C)C |  | 50 µM (active)

test: CCTE_Simmons_MITO_inhib_resp_rate: CCTE's HepG2 Seahorse XF Respirometric Screening Assay at Inhibited Respiratory State [full ETC block], Simmons Lab (AID 2284006); details: actives raise or lower the signal
Method in brief: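 HepG2 oxygen consumption was measured by Seahorse XF after compound, FCCP, then rotenone/antimycin A injections. Seven concentrations from 125 nM to 100 uM (final) were tested, with 6-min kinetic reads over 72 minutes. Inhibited-state OCR was fitted bidirectionally against DMSO.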

Row | Compound | outcome | AC50
13 | CC(C)N(Cc1ccccc1)C(=O)C(C)(C)C | inactive | 
14 | C[C@]12C=CC3=C4CCC(=O)C=C4CC[C@H]3[C@@H]1CC[C@@H]2O | inactive | 
15 | CC(C)(C)C(O)(CCc1ccc(Cl)cc1)Cn1cncn1 (stereo not drawn) | inactive | 
16 | Cc1cc(N=Nc2ccccc2C)ccc1N | inactive | 
17 | COc1cc(C=O)cc2c1[C@H](COC(N)=O)[C@]1(OC(C)=O)ON2C[C@H]2[C@@H]1N2C(C)=O | inactive | 
18 | CCOC(=O)[C@]1(c2ccccc2)Oc2ccccc2[C@@H]1N | inactive | 
19 | Nc1ccc(N=Nc2ccccc2)cc1 | inactive | 
20 | CCC[CH2][Sn]([Cl])([CH2]CCC)[CH2]CCC | inactive | 
21 | CCCCCCCCn1sccc1=O | inactive | 
22 | CCC(C)c1ccc(O)cc1 (stereo not drawn) | inactive | 
23 | [Cl-].[Cl-].[Hg+2] |  | 50 µM (active)
24 | CC(C)COC(=O)c1ccccc1C(=O)OCC(C)C | inactive | 

test: CCTE_Simmons_MITO_viability: CellTiter-Glo Viability Assessment for CCTE's HepG2 Seahorse XF Respirometric Screening Assay [post-hoc], Simmons Lab (AID 2284007; active = hit-call score of the fitted dose curve at least 0.9, where 1 is the maximum;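 for AC50: cells exposed to chemical for 90 min before the ATP read; actives lower ATP signal relative to DMSO baseline meaning reduced viability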); details: not given
Method in brief: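 HepG2 cells exposed 90 min to 7 concentrations from 125 nM to 100 uM final, then ATP measured by luciferase luminescence. Three biological replicates per concentration; DMSO vehicle; dichlone control at 10 nM–100 uM.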

Row | Compound | outcome | AC50
25 | CC(C)N(Cc1ccccc1)C(=O)C(C)(C)C | inactive | 
26 | CC(C)(C)C(O)(CCc1ccc(Cl)cc1)Cn1cncn1 (stereo not drawn) | inactive | 
27 | Cc1cc(N=Nc2ccccc2C)ccc1N | inactive | 
28 | CCOC(=O)[C@]1(c2ccccc2)Oc2ccccc2[C@@H]1N | inactive | 
29 | Nc1ccc(N=Nc2ccccc2)cc1 | inactive | 
30 | CCC[CH2][Sn]([Cl])([CH2]CCC)[CH2]CCC |  | 11.9 µM (active)
31 | CCCCCCCCn1sccc1=O |  | 74.4 µM (active)
32 | [Cl-].[Cl-].[Hg+2] |  | 15.3 µM (active)
33 | CC(C)COC(=O)c1ccccc1C(=O)OCC(C)C | inactive | 
